Screening data: PubChem BioAssay, National Center for Advancing Translational Sciences (NCATS)
Cycloheximide cs: affects cycloheximide protein synthesis inhibition readout, counter-screen; 300,000 compounds, 12% hits; max response, %; cell reporter, cycloheximide protein synthesis inhibition counterscreen; in the data active = max response mostly above about 13%, no sharp cut-off; inactive = mostly below about 14%; note: read at 38.3 µM for the half of the compounds with a filed dose
Pf growth 96h: inhibits malaria parasite growth, 96 h | P. falciparum luciferase reporter growth, 96 h | 320,000 compounds, 6.9% hits | Potency, µM (highest dose often 28.7 µM), most hits filed as inhibitors
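P. falciparum expressing integrated firefly luciferase, in erythrocytes at 2% hematocrit, 0.05% parasitemia, incubated with compounds 96 h at 37 C, 5% CO2. Growth inhibition read as loss of luminescence; two-generation exposure targets delayed-death apicoplast inhibitors.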
Pf growth 48h: P. falciparum growth inhibition at 48 hours (one generation); P. falciparum luciferase growth in erythrocytes, 48 h; Potency, µM (top dose mostly 28.7 µM), actives largely listed as inhibitors; 310,000 compounds, 5.9% hits
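Firefly luciferase activity from engineered P. falciparum reports growth; inhibitors lower the luminescent signal. Cultures contained 2% hematocrit erythrocytes at 0.1% final parasitemia.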
Shiga toxin inh: blocks Shiga toxin action in Vero cells | Vero cells, Shiga toxin protein synthesis inhibition reporter | 290,000 compounds, 9.2% hits | AID 2315 | inhibition, % at 38.7 µM; in the data active = inhibition mostly above about 28%, no sharp cut-off; inactive = mostly below about 43%
Hits are given with their value; – = inactive; ? = inconclusive; · = no result given. Shown are actives, neighbours in structure and some others; about 21% of the full set was active somewhere. Unless noted, calls come from the whole dose curve; as a rule, active = well fitted inhibition curve with a large enough effect; inconclusive = small, poorly fitted or top-dose-only effect, or another doubt; inactive = no such curve, though single readings can be large or run the other way.

SMILES	Cycloheximide cs	Pf growth 96h	Pf growth 48h	Shiga toxin inh
O=C(CS(=O)(=O)Nc1ccc(F)cc1Cl)Nc1ccc(F)cc1Cl	–	–	–	–
CCCN(CCC)S(=O)(=O)c1ccc(C)cc1	–	–	–	–
Cc1cc(OCC(=O)Nc2ccc(S(=O)(=O)N3CCN(C)CC3)cc2)ccc1Br	–	6.57µM	11.7µM	–
Cc1ccc(NC(=O)c2nnn(-c3cccc(C(F)(F)F)c3)c2N)cc1	–	11.7µM	–	–
COc1ccccc1-n1cc(C(=O)NCC(=O)N2CCN(c3ccccn3)CC2)c2ccccc2c1=O	16.0	–	–	–
COc1ccc(CCC(=O)Nc2nc3ccccc3[nH]2)cc1	19	–	·	–
Cc1ccc(S(=O)(=O)Oc2ccccc2/C=N/O)cc1	–	–	–	–
Cc1ccccc1Cn1nnc(C(=O)Nc2cccc(C)c2C)c1N	30	–	?	–
O=C(CCCCCNc1nc(=S)[nH]c2ccccc12)NCCc1ccccc1	–	–	–	–
O=C(/C=C/c1ccc(O)c(O)c1)OCCc1ccccc1	64	·	·	80
CSCC(=O)N1CCc2ccc(NC(=O)c3ccccc3Cl)cc2C1	28.2	?	–	·
COC(=O)c1ccc(-n2nnnc2SCC(=O)Nc2ccccc2OC)cc1	–	·	–	–
O=c1n(CC2CO2)c(=O)n(CC2CO2)c(=O)n1CC1CO1 (stereo not drawn)	·	6µM	9.5µM	·
COc1ccc(O)cc1	·	?	–	·
CN(C)c1nc(-c2cn(CCC#N)c3ccccc23)cs1	–	?	?	–
O=C(COC(=O)c1cc[n+]([O-])cc1)Nc1ccc(F)c([N+](=O)[O-])c1	–	–	–	–
COc1ccc(NC(=S)NC23CC4CC(CC(C4)C2)C3)cc1OC	–	?	?	–
O=C(CCCOc1ccc(Cl)cc1Cl)N1CCC2(CC1)OCCO2	16.8	·	–	–
O=C(CCS(=O)(=O)c1ccc(Br)s1)NC1CCCC1	–	–	·	–
O=C1CCCC/C1=C/Nc1ccc(S(=O)(=O)Nc2ncccn2)cc1	–	–	–	–
CCc1ccccc1OCC(=O)Nc1nc(-c2cccnc2)cs1	–	4.1µM	4.1µM	–
Cc1cc(Cl)nc2ccc(Cc3ccc4nc(Cl)cc(C)c4c3)cc12	–	?	2.6µM	–
O=S(=O)(c1ccc2c(c1)OCCO2)N1CCN(S(=O)(=O)c2cccc[n+]2[O-])CC1	–	·	·	–
O=C(c1cscn1)N1CCCC(N2CCN(c3ccc(F)cc3)CC2)C1 (stereo not drawn)	–	–	–	–
COc1ccc(-c2oc3ccccc3c(=O)c2OC(C)=O)cc1	34	?	?	68
SMILES	Cycloheximide cs	Pf growth 96h	Pf growth 48h	Shiga toxin inh
Cc1cc2c(cc1Cl)C(c1ccc3c(c1)OCO3)CC(=O)O2 (stereo not drawn)	–	·	·	–
O=C(NNc1ccccc1)Nc1ccccc1F	20	–	–	87
c1ccc(N2CCOCCOCCOCCOCCOCC2)cc1	–	–	–	–
COC(=O)c1cc2c(C)nn(-c3ccccc3)c2s1	–	?	–	–
Cc1nc(Nc2ccc(Cl)c(Cl)c2)sc1C(=O)Nc1ccccc1	25	?	?	–
O=C(Nc1nc2c(s1)CCCC2)Oc1ccccc1	21	–	–	34
Cc1ccc(SCC(=O)Nc2cccc(NC(=O)c3ccco3)c2)cc1	–	–	?	–
O=C(c1cc2ccccc2oc1=O)N(Cc1ccc2c(c1)OCO2)Cc1ccco1	–	–	–	110
Cn1c(-c2cnn(-c3ccccc3)c2N)n[nH]c1=S	–	–	–	–
COc1ccccc1NC(=O)c1sc2ncn(Cc3cccc4ccccc34)c(=O)c2c1C	–	9.28µM	–	–
O=C(Nc1ccccc1)OCCOc1ccc(Br)cc1	–	–	–	–
CCC1(c2ccccc2)NC(=O)N(CC(=O)NNC(=O)COc2ccc(Cl)cc2C)C1=O (stereo not drawn)	·	–	?	·
COCC(=O)N(CCc1ccc(OC)cc1)Cc1nc2ccccc2c(=O)[nH]1	–	–	?	–
CCc1ccccc1NC(=O)CCN1C(=O)C2CC=CCC2C1=O (stereo not drawn)	–	12µM	–	–
Cc1ccc(NC(=O)C2CCC2)cc1S(=O)(=O)N1CCCCCC1	·	?	–	·
Cc1nn(CC(=O)N2CCN(c3ccc(Cl)cc3)CC2)c(=O)c2cccn12	–	?	–	–
Cc1ccc(S(=O)(=O)N2C(=O)C(C)SC2=Nc2ccccc2)cc1 (stereo not drawn)	–	–	–	–
COc1ccc(/C=N/NC(=O)c2cccc(Br)c2)cc1Cn1cc(Cl)cn1	–	?	–	–
CCN(CC)C(=O)Cn1cc(SCC(=O)NC)c2ccccc21	–	12µM	–	–
Cc1oc2cc(O)cc(C)c2c(=O)c1-c1cnn(-c2ccccc2)c1	–	–	13µM	–
O=C(COC(=O)/C=C/c1ccccc1)NC1CCCCCC1	·	–	–	·
CC1CN(CCOc2ccccc2C(C)C)CC(C)O1 (stereo not drawn)	–	?	–	·
NS(=O)(=O)c1ccc(-c2ccc(/C=N/Nc3ccc(C(=O)O)cc3)o2)cc1	41	–	–	–
CN(C)/C=C1/C(=O)N(c2ccc([N+](=O)[O-])cc2)N=C1c1ccccc1	34	–	–	83
COc1cccc(-c2cc(C(F)(F)F)n3ncc(C(=O)N4CCc5ccccc5C4)c3n2)c1	–	–	?	–
SMILES	Cycloheximide cs	Pf growth 96h	Pf growth 48h	Shiga toxin inh
CC(C)(C)NC(=O)CN(Cc1cccs1)C(=O)CNS(=O)(=O)c1ccc(F)cc1	–	–	–	–
Nc1cccc(CCc2nc3cc4ccccc4cc3[nH]2)c1	22	?	–	36
O=C(Cn1ccc2cc(S(=O)(=O)N3CCCC3)ccc21)NCc1ccco1	–	?	–	–
O=C(Nc1nc2ccc(F)cc2s1)C1=NN(c2ccccc2)C(=O)CC1	35	–	–	67
O=C(Nc1ccc2c(c1)OCCO2)c1ccc(NC(=O)C2CCCO2)cc1 (stereo not drawn)	23	–	–	–
COc1cc(NS(C)(=O)=O)ccc1Nc1c2ccccc2nc2ccccc12	·	0.93µM	1µM	·
O=C(Nc1ccncc1)Nc1cccc(Cl)c1	16	–	1.5µM	–
CCOC(=O)CNS(=O)(=O)c1ccc(S(=O)(=O)NC2CC2)cc1	–	?	–	·
COc1cc(CN2CCCCC2C(=O)Nc2ccc(Oc3ccccc3)nc2)ccc1O (stereo not drawn)	55	–	?	81
COc1cc(C)ccc1OCCCOc1ccccc1Cl	51	?	–	93
O=C(C1COc2ccccc2O1)N1CCN(c2ccccc2F)CC1 (stereo not drawn)	–	?	12µM	–
COc1ccc(/C=N/NC(=O)C(=O)N2CCCC2)cc1	36	?	–	–
COc1ccc(-c2nnn(CC(=O)c3ccc4c(c3)OCCO4)n2)cc1OC	16	–	–	–
CSc1nc(-c2cccs2)c(C#N)c(=O)[nH]1	8.9	–	–	–
CC(=O)N1N=C(c2ccc(C)cc2)CC1c1ccc2c(c1)OCO2 (stereo not drawn)	45	–	–	52
O=C(O)[C@H]1CCCN1C(=O)c1ccccc1N1C(=O)[C@@H]2Cc3c([nH]c4ccccc34)C(c3cccc(Cl)c3)N2C1=O (stereo partly drawn)	–	?	?	–
